Source: PubChem BioAssay (Tox21)
Where “and” joins values, the source holds several entries; their conditions need not be identical. Equal entries are not always repeated. Inconclusive results are not listed. A call without a number means that no potency is given here. More than one record can exist for a structure, and the calls need not agree. Calls of active or inactive are those of the source. Unless noted, the call rests on the fitted dose curve; in most records, active means well fitted curve in the direction sought with a large enough effect in the repeat runs; inconclusive means weak or mixed curves; inactive means no such curve, though single readings can be large; an effect the other way counts as inactive or inconclusive.

Tests used:
[1] = qHTS assay for small molecule agonists of the p53 signaling pathway (AID 651631; calls by dose curve; further: nearly all actives have a fitted effect of over 15% in size)
How it was run: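 Read-out is beta-lactamase FRET fluorescence measured 2 h after substrate addition at room temperature, in HCT-116 cells with a p53 response element-driven reporter exposed to compounds for 16 h at 37 °C.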

[2] = qHTS assay for small molecules that induce genotoxicity in human embryonic kidney cells expressing luciferase-tagged ATAD5 (AID 651632); further: nearly all actives have a fitted effect of over 15% in size
How it was run: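 Test compounds were delivered by pin tool onto HEK293T reporter cells (2,000/well) expressing ATAD5 fused to luciferase. After 16 hr at 37C, 5% CO2, Amplite was added for 30 min at room temperature and luminescence was measured.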

[3] = qHTS assay for small molecule agonists of the p53 signaling pathway - cell viability (AID 651633; calls by dose curve;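 further: p53RE-bla HCT reporter cells with a stable beta-lactamase p53 reporter; series mostly up to about 83 µM; nearly all actives have a fitted effect of over 30% in size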)
How it was run: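 Viability counter-read: CellTiter-Glo luminescence (30 min, room temperature) in the same p53RE-bla plates. These plates had been exposed to compounds for 16 h at 37 C.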

[4] = qHTS assay for small molecule disruptors of the mitochondrial membrane potential - cell viability (AID 720634; calls by dose curve;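 further: human HepG2 liver cancer cells; series mostly up to about 83 µM; nearly all actives have a fitted effect of over 20% in size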)
How it was run: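 Same-well counter-screen: following the MMP dye addition, CellTiter-Glo was added to 1 hr compound-treated HepG2 cells and luminescence read after 30 min at room temperature.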

[5] = qHTS assay to test for compound auto fluorescence at 590 nm (red) in HepG2 cells (AID 720674)
How it was run: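 Red autofluorescence (Ex/Em 540/590 nm, Rose Bengal sodium equivalents) was measured in HepG2 cells, 2,000 per well in MEM plus 10% FBS, plated overnight at 37 C. Readings were taken 1 hr after adding 23 nL compound or DMSO, at 37 C and 5% CO2.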

[6] = qHTS assay to test for compound auto fluorescence at 535 nm (green) in HepG2 cells (AID 720675)
[7] = qHTS assay to test for compound auto fluorescence at 460 nm (blue) in HEK293 cells (AID 720678)
How it was run: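 Measured: blue fluorescence (Ex 405/Em 460 nm) of compound-treated HEK293 cells, incubated overnight at 37C with 5% CO2 and scaled to triamterene equivalents.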

[8] = qHTS assay to test for compound auto fluorescence at 590 nm (red) in HEK293 cells (AID 720679)
How it was run: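 Using HEK293 cells at 2,000 per well, the screen added 23 nL of each compound after cell attachment and incubated overnight (37C, 5% CO2). The plate reader then captured red-label fluorescence, Ex/Em 540/590nm.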

[9] = qHTS assay to test for compound auto fluorescence at 535 nm (green) in HEK293 cells (AID 720680)
[10] = qHTS assay to test for compound auto fluorescence at 460 nm (blue) in HEK293 cell free culture (AID 720681)
How it was run: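 Blue fluorescence (Ex 405/Em 460 nm, triamterene-equivalent) was read immediately after pin transfer of compound or DMSO into medium (DMEM, 10% FBS) without cells.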

[11] = qHTS assay to test for compound auto fluorescence at 535 nm (green) in HEK293 cell free culture (AID 720682)
How it was run: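 Fluorescein serves as the green reference fluorophore; each compound's intrinsic emission at 535 nm (excitation 485 nm) is reported as an equivalent amount of that dye, measured in serum-containing DMEM without cells.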

[12] = qHTS assay to test for compound auto fluorescence at 590 nm (red) in HEK293 cell free culture (AID 720683)
How it was run: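 Red-channel autofluorescence of compounds in culture medium (DMEM, 10% FBS), no cells, measured at 540/590 nm. Rose Bengal sodium is the reference fluorophore for equivalence.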

[13] = qHTS assay to test for compound auto fluorescence at 590 nm (red) in HepG2 cell free culture (AID 720684)
How it was run: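 No cells present: MEM + 10% FBS only. Compound pinned in, red label read (540/590 nm). Activity = fluorescence equivalent to Rose Bengal sodium.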

[14] = qHTS assay to test for compound auto fluorescence at 460 nm (blue) in HepG2 cell free culture (AID 720685)
How it was run: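 Cell-free plates of MEM plus 10% FBS received 23 nL compound or DMSO vehicle; blue-channel (405/460 nm) intensity scored against triamterene as reference fluorophore.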

[15] = qHTS assay to test for compound auto fluorescence at 535 nm (green) in HepG2 cell free culture (AID 720686)
[16] = qHTS assay to test for compound auto fluorescence at 460 nm (blue) in HepG2 cells (AID 720687)
How it was run: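 Blue-channel autofluorescence (Ex/Em 405/460 nm, triamterene-equivalent) was measured after 1 hr compound exposure at 37 C, 5% CO2. Cells were HepG2, plated overnight at 37 C in MEM plus 10% FBS.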

[17] = qHTS assay for small molecules that induce genotoxicity in human embryonic kidney cells expressing luciferase-tagged ATAD5 - cell viability (AID 651634; calls by dose curve; further: nearly all actives have a fitted effect of over 25% in size)
How it was run: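 Quantitative high-throughput format. HEK293T cells expressing ATAD5 fused to luciferase were plated at 2,000 cells/well and treated 15.5 hr with compound versus DMSO. Viability was determined by fluorescent live-cell protease substrate, 30 min at 37C.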

[18] = qHTS assay for small molecule disruptors of the mitochondrial membrane potential (AID 720635); further: potency means the concentration at half of the fitted maximal effect
How it was run: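 Mitochondrial membrane potential tracked with Mito-MPS dye, red aggregates (ex 540/em 590 nm) against green monomers (ex 490/em 535 nm). Compound treatment 1 hr at 37C, dye 30 min in HepG2.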

[19] = biological target: Glucocorticoid receptor (Homo sapiens) (UniProt P04150); test: qHTS assay to identify small molecule agonists of the glucocorticoid receptor (GR) signaling pathway (AID 720691; active means well fitted activation curve with a large enough effect in the signal ratio in the repeat runs, not every such curve was filed as active; the % refers to the signal ratio)
How it was run: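 A HeLa cervical cancer line expressing GR and a glucocorticoid response element-driven beta-lactamase gene is treated with compounds for 18 h; LiveBLAzer B/G FRET substrate is then applied and fluorescence read.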

[20] = biological target: Glucocorticoid receptor (Homo sapiens) (UniProt P04150); test: qHTS assay to identify small molecule antagonists of the glucocorticoid receptor (GR) signaling pathway (AID 720692; active means well fitted inhibition curve with a large enough effect in the signal ratio in the repeat runs, not every such curve was filed as active; the % refers to the signal ratio)
How it was run: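 GRE-bla HeLa line, dex-stimulated (5 nM final). Compound exposure 18 h, 37 C. Beta-lactamase FRET read after 2 h RT substrate.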

Sequence of Glucocorticoid receptor (Homo sapiens) (P04150 whole entry, looked up): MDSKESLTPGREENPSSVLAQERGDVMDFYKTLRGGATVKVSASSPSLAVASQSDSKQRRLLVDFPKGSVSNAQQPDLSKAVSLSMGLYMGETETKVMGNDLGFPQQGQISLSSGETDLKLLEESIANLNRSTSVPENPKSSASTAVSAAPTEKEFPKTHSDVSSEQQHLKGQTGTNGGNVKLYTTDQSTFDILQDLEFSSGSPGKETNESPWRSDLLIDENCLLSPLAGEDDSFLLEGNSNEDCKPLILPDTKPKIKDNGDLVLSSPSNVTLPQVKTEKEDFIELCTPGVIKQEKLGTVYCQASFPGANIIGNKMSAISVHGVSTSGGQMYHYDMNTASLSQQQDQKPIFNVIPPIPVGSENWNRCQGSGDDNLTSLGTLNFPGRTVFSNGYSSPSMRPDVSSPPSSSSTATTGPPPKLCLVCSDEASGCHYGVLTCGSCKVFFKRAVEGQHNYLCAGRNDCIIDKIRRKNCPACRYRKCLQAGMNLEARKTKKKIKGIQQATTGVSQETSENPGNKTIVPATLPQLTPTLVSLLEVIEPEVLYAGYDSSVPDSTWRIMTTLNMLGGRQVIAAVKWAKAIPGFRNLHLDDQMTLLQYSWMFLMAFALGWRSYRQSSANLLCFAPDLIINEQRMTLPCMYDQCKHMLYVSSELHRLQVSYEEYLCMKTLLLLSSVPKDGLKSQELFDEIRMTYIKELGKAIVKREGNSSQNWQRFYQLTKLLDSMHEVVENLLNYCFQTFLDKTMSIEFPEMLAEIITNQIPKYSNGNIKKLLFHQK

Row | Structure (SMILES) | Potency [1] | Potency [2] | Potency [3] | Potency [4] | outcome [5] | outcome [6] | outcome [7] | outcome [8] | outcome [9] | outcome [10] | outcome [11] | outcome [12] | outcome [13] | outcome [14] | outcome [15] | outcome [16] | Potency [17] | Potency [18] | outcome [19] | Potency [20]
1 | COc1cc(-c2ccc(N)c(OC)c2)ccc1N | inactive | inactive | inactive | inactive | inactive | inactive | inactive | inactive | inactive | inactive | inactive | inactive | inactive | inactive | inactive | inactive |  |  |  | 
2 | O=[N+]([O-])c1ccc(Cl)c(Cl)c1 |  | inactive | inactive | inactive | inactive | inactive | inactive | inactive | inactive | inactive | inactive | inactive | inactive | inactive | inactive | inactive | inactive | inactive | inactive | inactive
3 | Cc1cccc(N)c1 |  | inactive | inactive | inactive | inactive | inactive | inactive | inactive | inactive | inactive | inactive | inactive | inactive | inactive | inactive | inactive | inactive | inactive |  | 
4 | CCCCCCCCCCCCCCCCCC(=O)O |  |  |  | inactive | inactive | inactive | inactive | inactive | inactive | inactive | inactive | inactive | inactive | inactive | inactive | inactive | inactive | inactive and 54.1 µM (active) |  | 
5 | C=CC(=O)OCC(CC)CCCC (configuration not stated) | inactive |  | inactive | inactive | inactive | inactive | inactive | inactive | inactive | inactive | inactive | inactive | inactive | inactive | inactive | inactive |  | inactive | inactive | inactive
6 | O=P1(NCCCl)OCCCN1CCCl (configuration not stated) |  | inactive |  | inactive | inactive | inactive | inactive | inactive | inactive | inactive | inactive | inactive | inactive | inactive | inactive | inactive | inactive | inactive | inactive | inactive
7 | CC(=O)/C=C/c1ccccc1 |  | inactive | inactive | inactive | inactive | inactive | inactive | inactive | inactive | inactive | inactive | inactive | inactive | inactive | inactive | inactive | inactive | inactive | inactive | inactive
8 | CNC(=O)O/N=C/C(C)(C)S(C)=O (configuration not stated) |  | inactive | inactive | inactive | inactive | inactive | inactive | inactive | inactive | inactive | inactive | inactive | inactive | inactive | inactive | inactive | inactive | inactive | inactive | inactive
9 | NNc1ccccc1 |  | inactive | inactive | inactive | inactive | inactive | inactive | inactive | inactive | inactive | inactive | inactive | inactive | inactive | inactive | inactive |  | inactive |  | 
